Screens from PubChem BioAssay.
Most compounds without a hit are left out; they make up all but 2.7% or so of the library.
ERG-DNA inh: inhibitors of human ERG Ets domain-DNA interaction; P11308; fluorescence polarization, His-ERG Ets domain / labelled DNA; Potency, µM (titrated, usually from 76.9 µM), without a hit: at the top dose FP activity, negative = inhibition, most hits filed as inhibitors; hit rate 0.028% among 370,000; active means well fitted inhibition curve with a large enough effect in the polarisation, with a control signal flat; inconclusive means small, poorly fitted or top-dose-only effect, or effect the other way, or a change in a side signal; inactive means no such curve, though single readings can be large or run the other way; the % refers to the polarisation;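 further: polarization taken with two DNA probes labelled with fluorescein and Texas red; potency means the concentration at half of the fitted maximal effect; % of control where 0% means no effect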
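His-tagged ERG Ets domain (1 uM in the protein solution; 300mM KCl, 50mM Tris-HCl, 1mM EDTA, 1mM DTT, pH 7.5) received compound, then a probe mix of 5 nM fluorescein-DNA and 100nM Texas-615-DNA. Fluorescence polarization was read for both dyes.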
ALOX12 inh: blocks human arachidonate 12S-lipoxygenase; purified 12hLO, xylenol orange hydroperoxide absorbance; Potency, µM (series often up to 108 µM), for inactives: top-dose activity change, negative = inhibition, actives largely listed as inhibitors; hit rate 1.1% among 580,000; P18054; AID 1671190; further: potency means the concentration at half of the fitted maximal effect; on the % scale 0 is the no-effect control and ±100 the full control effect
Target sequence (P18054 whole entry, looked up): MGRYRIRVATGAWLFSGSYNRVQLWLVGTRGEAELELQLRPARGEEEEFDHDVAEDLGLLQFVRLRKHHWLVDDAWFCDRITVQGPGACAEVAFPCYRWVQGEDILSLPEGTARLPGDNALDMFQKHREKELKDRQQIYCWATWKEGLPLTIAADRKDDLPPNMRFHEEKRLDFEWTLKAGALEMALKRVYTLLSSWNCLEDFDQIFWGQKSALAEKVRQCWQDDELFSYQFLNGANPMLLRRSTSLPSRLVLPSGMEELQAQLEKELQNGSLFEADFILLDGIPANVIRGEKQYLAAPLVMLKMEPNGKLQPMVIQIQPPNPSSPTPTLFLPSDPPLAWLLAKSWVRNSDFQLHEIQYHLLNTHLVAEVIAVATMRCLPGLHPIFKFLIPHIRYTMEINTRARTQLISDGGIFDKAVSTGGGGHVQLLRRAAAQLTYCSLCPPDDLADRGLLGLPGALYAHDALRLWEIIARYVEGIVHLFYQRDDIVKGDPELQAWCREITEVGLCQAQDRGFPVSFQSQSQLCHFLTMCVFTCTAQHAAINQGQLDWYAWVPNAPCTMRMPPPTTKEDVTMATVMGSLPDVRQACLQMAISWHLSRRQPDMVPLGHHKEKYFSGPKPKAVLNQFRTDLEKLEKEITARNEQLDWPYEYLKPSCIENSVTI
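Hydroperoxide product was detected by ferrous iron/xylenol orange as the 573 to 405 nm absorbance ratio. Arachidonic acid at 40 uM (final) was turned over for 30 min at room temperature by 150 nM human 12hLO, pH 7.0 Hepes buffer, after 15 min compound preincubation.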
LDHA block: LDHA (human) enzyme inhibition | P00338 | activity change, % (values are at about 110 or 230 µM) | hit rate 0.15% among 480,000 | purified LDHA, NADH/diaphorase-resazurin fluorescence; active compounds read low | AID 1347041; in the data active means activity change below about -30%; inconclusive means mostly about -25% to -30%;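 further: plate controls were DMSO wells for no effect and wells without enzyme for full effect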
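Human LDH5 (2 nM) was incubated with 0.06 mM NADH and 0.2 mM pyruvate for 5 min at room temperature in Tris pH 7.4. Remaining NADH was coupled through diaphorase/resazurin, and resorufin fluorescence was read at 0 and 20 min.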
A549 tox: counter-screen for Nrf2 inhibitors: cytotoxicity in A549 cells; A549 ARE-Fluc cells, CellTiter-Fluor viability, 18-24 h; Potency, µM (series often up to 46 µM), inactives show at the highest dose activity change, negative = cytotoxicity, usual class: inhibitors; hit rate 0.16% among 390,000; AID 504648; further: potency means the concentration at half of the fitted maximal effect; on the % scale 0 is the no-effect control and ±100 the full control effect
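A549 ARE-Fluc cells in 5% FBS OPTI-MEM, 5000 cells/well, rested 2 h then exposed to compounds in concentration-response for 18-24 h at 37 °C. Viability by CellTiter-Fluor fluorescence (Ex 405/Em 525) after 30 min; luciferase luminescence (BugLite, 15 min, RT) read afterwards.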
Nrf2 activator: Nrf2 pathway activation; AREc32 ARE-luciferase reporter (MCF7-derived line), luminescence, 24 h; Potency, µM (top dose mostly 46.1 µM), without a hit: top-dose activation, usual class: activators; hit rate 0.31% among 410,000; AID 624171; further: potency means the concentration at half of the fitted maximal effect; % of control where 0% means no effect; nearly all actives have a fitted effect of over 65% in size
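For detection, Steady-Glo was added and plates sat 30 min at RT; before that, AREc32_Fluc cells grown overnight in OPTI-MEM/5% FBS had been treated with 23 nL compound for 24 hr at 37 deg C.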
Nrf2 block: Nrf2 pathway inhibition. A549 ARE-Fluc reporter, luciferase luminescence, 18-24 h. Potency, µM (top dose mostly 46 µM), for the others: at the top dose activity change, negative = inhibition, most hits filed as inhibitors. hit rate 2.1% among 360,000; further: potency means the concentration at half of the fitted maximal effect; on the % scale 0 is the no-effect control and ±100 the full control effect; nearly all actives have a fitted effect of over 60% in size
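A549 ARE_Fluc cells (5000/well, 5% FBS OPTI-MEM) pre-incubated 2 h, then treated with compounds 18-24 h at 37C/5% CO2 in concentration-response. CellTiter-Fluor viability read first; BugLite luciferase luminescence after 15 min at room temperature gives Nrf2 activity.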
* = called active by the depositor; ? = inconclusive; nt = not tested or not shown; [ ] = remark or other dose. Unless noted, the call rests on the fitted dose curve; in most records, active means well fitted curve in the direction sought with a large enough effect; inconclusive means small, poorly fitted or top-dose-only effect, or another doubt; inactive means no such curve, though single readings can be large; an effect the other way counts as inactive or inconclusive.

SMILES	ERG-DNA inh	ALOX12 inh	LDHA block	A549 tox	Nrf2 activator	Nrf2 block
CC(C)(C)c1ccc(OCC(=O)NNC(=O)CCc2ccccc2)cc1	-1.2%	0.0%	-2.7	1.6%	-0.9%	6.5%
COc1ccc(NC(=O)c2cccc(N3C(=O)C4C5CCC(C5)C4C3=O)c2)cc1 (stereo not given)	1.5%	6.31µM*	-4.0	-5.5%	0.3%	?
COc1cc(CN2CCN(Cc3ccc(C)cc3)CC2)cc(OC)c1	nt	0.501µM*	3.7	nt	nt	nt
Cc1sc2ncnc(N3CCC(C(=O)NCC(=O)Nc4ccc(F)c(F)c4)CC3)c2c1C	-1.9%	-12.4%	-8.7	?	0.2%	18.4µM*
CCc1ccc(CCC(=O)Nc2cccnc2)cc1	nt	28.9%	7.4	nt	nt	nt
Cc1ccc(-c2csc(C(O)(c3ccccc3)C(F)(F)F)n2)cc1C (stereo not given)	nt	?	-6.0	nt	-1.1%	nt
CCC(C)N(CC(=O)Nc1cccc(C)c1C)C(=O)CCl (stereo not given)	4.3%	nt	3.0	3.3%	7.94µM*	?
CC(O)(c1ccc(F)c(F)c1)c1nc(-c2csc3ccccc23)cs1 (stereo not given)	nt	44.7µM*	-7.5	nt	0.0%	nt
COC(=O)c1sc(-c2ccccc2)cc1NC(C)=O	-5.1%	-8.7%	-4.7	5.5%	10.6%	-4.0%
CC(C)c1ccc(/C=C(\C#N)C(=O)NC2CCCC2)cc1	nt	0.2%	2.6	nt	nt	nt
CCN(C(=O)c1ccco1)c1nc(-c2ccccc2)cs1	nt	-9.7%	-33.8*	nt	nt	nt
O=C(COc1ccccc1)NC(=S)Nc1cccc2c(O)cccc12	nt	44.7µM*	2.6	nt	-0.9%	nt
CC(=O)NC1C(=O)N(CCN2CCOCC2)c2ccc(C)cc21 (stereo not given)	15.5%	nt	-12.7	-4.0%	2.2%	4.8%
S=C(Nc1ccc(Oc2ccccc2)cc1)NC1CCCCC1	-0.1%	?	-2.5	-9.2%	0.2%	?
CC(=O)N1CCC(C(=O)N2CCC3(CC2)NC(=O)N(c2ccccc2)N3)CC1	nt	1.58µM*	nt	nt	nt	nt
CCNC(=O)C(C)NC(=O)C1(c2cccc(C)c2)CCCC1 (stereo not given)	nt	?	1.3	nt	nt	nt
CCN(CC)CCCNC(=O)c1cc2cc(Cl)ccc2[nH]1	nt	?	3.0	nt	nt	nt
COc1ccc(-c2c3c(=O)n(C)c(=O)n(C)c3c3n2-c2ccccc2NC3c2ccc(C#N)cc2)cc1 (stereo not given)	nt	?	10.7	nt	nt	nt
O=C(Nc1ccc2oc(-c3ccccc3Br)nc2c1)c1ccco1	nt	?	0.5	nt	nt	nt
Cc1ccc(CNC(=O)c2nc(SCc3ccccc3F)ncc2Cl)cc1	2.5%	0.0%	-2.5	7.7%	0.6%	1.8%
O=C1C=CC(=O)c2c(O)c(CO)c(CO)c(O)c21	nt	?	19.2	16.4µM*	8.4%	23.1µM*
CC(C)=NNc1cnnc2ccc([N+](=O)[O-])cc12	nt	nt	10.8	nt	3.55µM*	nt
O=C1C=CC(=O)C(CNc2ccc(C(=O)OCc3ccccc3)cc2)=C1	0.3%	15.8µM*	27.2	-10.2%	?	25.5%
C=CCn1c(N)c(C(=O)OC)sc1=S	nt	?	-6.0	nt	nt	nt
O=C(Nc1ccc(OC(F)(F)F)cc1)N1CCOC[C@H](Oc2ccccc2)C1	nt	9.9%[176 µM]	nt	nt	nt	nt
SMILES	ERG-DNA inh	ALOX12 inh	LDHA block	A549 tox	Nrf2 activator	Nrf2 block
CCC(C)(C)C1CCC2(CC1)NC(=O)N(CC(=O)N(C)CC(=O)Nc1ccccc1C(F)(F)F)C2=O (stereo not given)	-6.2%	10.1%	3.5	-19.9%	-0.7%	14.6µM*
CCc1cccc(C)c1Nc1c(-c2ccccc2O)nc2cnccn12	nt	?	6.2	nt	nt	nt
FC(F)(F)c1cccc(/C=N/Nc2ccc(Cl)cc2)c1	nt	7.08µM*	7.6	nt	nt	nt
O=C(c1cc(=O)[nH]c2ccccc12)N1CCC(CCc2ccc(O)cc2)CC1	nt	6.3%	1.2	nt	nt	nt
CCOc1nc2c(c(=O)n(C)c(=O)n2C)n1Cc1ccccc1Cl	-1.2%	21.9%	-15.4	-11.1%	0.2%	18.4µM*
CCCCCC(=O)N1C[C@H](n2cc(-c3ccc(F)cc3)nn2)[C@@H](O)C[C@@H]1c1ccc(Cl)cc1	nt	-14.7%	1.4	nt	-4.1%	nt
N#CC12C(N)=NC3(OCCO3)C1(C#N)C1=C(CCC1)NC2c1ccccc1 (stereo not given)	-0.7%	-0.4%	2.5	-1.5%	3.2%	-22.2%
O=C(NC(=S)Nc1ccc(CN2CCCCC2)cc1)c1cccc(OCc2ccccc2)c1	2.1%	31.6µM*	-0.4	-11.3%	5.7%	?
COc1ccc(/C=N/NC(=O)c2cccc([N+](=O)[O-])c2)cc1OC(=O)c1ccccc1	-8.5%	47.7%	-2.4	-15.7%	5.6%	-13.4%
Nc1ccc(OC(=O)Nc2ccc(O)cc2)cc1	3.3%	?	18.9	-6.5%	9.8%	20.6µM*
O=C(CN1C(=O)NC(c2ccccc2Cl)C2=C1COC2=O)Nc1ccc(F)c(Cl)c1 (stereo not given)	nt	-1.1%	nt	nt	nt	nt
N#Cc1nc(-c2cccc3ccccc23)oc1NCc1ccc2c(c1)OCO2	nt	31.6µM*	0.3	nt	nt	nt
CCOc1ccc(S(N)(=O)=O)cc1-c1nc2c(C(C)(C)C)nn(C)c2c(=O)[nH]1	-1.1%	-4.4%	-10.4	0.1%	0.3%	?
CC(=O)NCc1ccc(-c2nc3ccccc3s2)cc1	6.9%	6.2%	2.7	-0.4%	1.8%	4.3%
Cc1oc2cc(O)ccc2c(=O)c1-c1ccccc1	10.9%	-10.4%	-4.4	-1.0%	-0.7%	3.2%
NS(=O)(=O)c1ccc(N/N=C2/CCCCC2C2CCCCC2)c([N+](=O)[O-])c1 (stereo not given)	5.3%	-16.4%	1.3	?	-2.4%	20.6µM*
CCOc1ccc(S(=O)(=O)Nc2cc(C(=O)N(C)CC(=O)NC)ccc2N2CCNCC2)cc1	nt	?	-6.6	nt	nt	nt
O=C(c1ccco1)c1cn(CCOc2ccc(Cl)cc2)c2ccccc12	-21.1%	-7.1%	3.5	-1.0%	0.4%	4.7%
Cc1ccc(CNc2nc3c([nH]2)c(=O)n(C)c(=O)n3C)cc1	-8.7%	-1.8%	-0.4	-24.0%	0.3%	9.2µM*
Cc1nc(NC(=O)CCl)sc1C(=O)N(C)C	0.9%	-19.0%	-1.5	-3.9%	12.6µM*	-20.9%
Fc1ccc(Nc2nc(N/N=C/c3ccco3)nc(N3CCCCC3)n2)cc1	2.1%	-10.6%	1.4	-6.6%	0.1%	18.4µM*
N=C1S/C(=C\c2ccc(-c3ccccc3C(=O)O)o2)C(=O)N1c1ccc2c(c1)OCO2	-7.9%	14.1µM*	21.1	?	-0.6%	-1.3%
O=C(NC(=S)NCc1ccc(Cl)cc1)c1ccco1	-4.4%	?	-2.5	5.6%	7.3%	16.4µM*
Cn1c(=O)c2c(nc(NCc3ccco3)n2CCc2ccccc2)n(C)c1=O	11.0%	-7.4%	-0.1	-15.3%	8.0%	20.6µM*
